# High-throughput results as filed in PubChem.
# Epigenetic reg: Quantitative High-Throughput Screen for Regulators of Epigenetic Control; murine LDR cells, GFP reporter derepression, 30 h; Potency, µM (titrated, usually from 53.9 µM), usual class: activators; 0.2% of 280,000 active; AID 1865, 2009; also: nearly all actives have a fitted effect of over 60% in size
#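 Readout is the number of GFP-expressing murine LDR cells, counted by cytometry following washing. Cells were treated with compound for 30 h at 37 C; the stably integrated CMV-GFP locus is normally silent.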
# ClpP mod: qHTS Assay for Activators of ClpP | ATP-dependent Clp protease proteolytic subunit (Bacillus subtilis (strain 168)), P80244 | purified B. subtilis ClpP, FRET peptide cleavage, 20 min | Potency, µM (highest dose often 57.5 µM) | 1.9% of 340,000 active; active = well fitted falling curve with a large enough effect; inconclusive = small, poorly fitted or top-dose-only effect; inactive = no such curve, though single readings can be large or run the other way; also: the source files actives as falling curves though it sought activators and does not explain the sign; nearly all actives have a fitted effect of over 65% in size
# Target sequence (P80244 whole entry, looked up): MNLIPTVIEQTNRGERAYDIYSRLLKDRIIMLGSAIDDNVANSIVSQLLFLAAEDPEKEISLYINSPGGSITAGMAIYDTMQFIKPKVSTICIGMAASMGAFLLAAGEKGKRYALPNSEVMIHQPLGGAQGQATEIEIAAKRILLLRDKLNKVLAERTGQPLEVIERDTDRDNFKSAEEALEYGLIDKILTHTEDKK
#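 Buffer: 100 mM Tris/HCl pH8, 100 mM KCl, 0.05% low protease BSA, 2.5% glycerol, 0.01% Tween-20. ClpP 10 microg/mL final; 20 min RT; delta FRET normalized to ADEP and DMSO controls.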
# Sfp inh: qHTS Assay for Inhibitors of Bacillus subtilis Sfp phosphopantetheinyl transferase (PPTase) | 4'-phosphopantetheinyl transferase ffp (Bacillus subtilis), Q9F4F7 | Biochemical Sfp PPTase activity, qHTS | Potency, µM, most hits filed as inhibitors | 3.5% of 310,000 active | AID 1490, 2009;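 also: the enzyme is Sfp with the accession as filed and its product quenches rhodamine fluorescence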
#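 Fluorescence-quenching assay: 15 nM Sfp-PPTase preincubated 15 min at room temperature with compound, then 5 uM rhodamine-CoA and 12.5 uM BHQ-2-labelled YbbR peptide added. Fluorescence (ex 525/em 598 nm) read at start and after 30 min; difference gives rate.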
# RORg inh: qHTS for inhibitors of ROR gamma transcriptional activity | Nuclear receptor ROR-gamma (Mus musculus), P51450 | Potency, µM (doses to about 53.6 µM), most hits filed as inhibitors | 5.4% of 310,000 active | Drosophila S2 Gal4-RORgamma UAS-luciferase reporter, 20 h; also: nearly all actives have a fitted effect of over 60% in size
#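 Compounds are pin-transferred onto Drosophila Schneider cells expressing a copper-inducible Gal4–ROR gamma transactivation domain fusion. After 1 hr, copper sulfate is added to 700 uM final; luciferase is read 20 hr later.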
# Gal4-VP16 FLuc: VP16 counterscreen qHTS for inhibitors of ROR gamma transcriptional activity | Drosophila S2 Gal4-VP16 UAS-luciferase, luminescence, 20 h | Potency, µM (series often up to 53.6 µM), hits mostly inhibitors | 3.5% of 310,000 active;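 also: Gal4-VP16 expression switched on by copper sulfate through the metallothionein promoter; nearly all actives have a fitted effect of over 50% in size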
# PINK1 modulator: A Quantitative High throughput Screen to Identify Chemical Modulators of PINK1 Expression; Potency, µM (titrated, usually from 76.6 µM), hits mostly activators; PINK1 immunofluorescence, high-content cytometry, 24 h; 0.2% of 410,000 active; AID 624263, 2012; active = well fitted activation curve with a large enough effect; inconclusive = small, poorly fitted or top-dose-only effect; cell line not stated here; also: nearly all actives have a fitted effect of over 65% in size
#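 Stable cell line, 250 cells/well, 12 h attachment; compounds pinned at 5 concentrations, 24 h; CCCP control. Fixed with nuclear dye, primary antibodies 12 h at 10 degrees C, secondary plus cell stain; laser-scanning cytometer read.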
# Numbers stand for hits; i = inactive; ? = inconclusive; nt = not tested or not shown; [ ] = another dose, or the depositor's remark. Hits are enriched below; roughly 8.1% of the tested compounds scored in any of these assays. Unless noted, calls follow the shape of the dose curve; as a rule, active = well fitted curve in the direction sought with a large enough effect; inconclusive = small, poorly fitted or top-dose-only effect, or another doubt; inactive = no such curve, though single readings can be large; an effect the other way counts as inactive or inconclusive.
SMILES,Epigenetic reg,ClpP mod,Sfp inh,RORg inh,Gal4-VP16 FLuc,PINK1 modulator
CC(=O)C1=C(C)NC(SCC(=O)c2cc(Cl)ccc2Cl)=C(C#N)C1c1ccco1 (stereo not drawn),i,i,35µM,6.3µM,3.5µM,i
CCCCn1c(N)c(N(CCOC)C(=O)c2cc(-c3ccc(OC)cc3)nc3ccccc23)c(=O)[nH]c1=O,nt,11µM,nt,nt,nt,i
O=C(Nc1ccccc1Cl)N(Cc1nc2ccccc2c(=O)[nH]1)Cc1cccs1,i,i,i,11µM,?,i
COc1ccccc1CN1CCOc2ccc(C(C)(O)COc3ccccc3)cc2C1 (stereo not drawn),nt,nt,nt,nt,nt,i
NCC(=O)N[C@@H](CCCN=C(N)N)C(=O)NCC(=O)N[C@@H](CCC(=O)O)C(=O)N[C@@H](CO)C(=O)O,nt,nt,i,i,i,nt
O=C(CCCCCn1c(=O)[nH]c2ccccc2c1=O)NCCc1ccccc1,i,31.6µM,nt,nt,nt,i
CCCCC#Cc1cncc(C(=O)NN)c1,i,nt,i,7.9µM,7.9µM,i
Cc1ccc(C(=O)N2CCC(N3CCN(Cc4ccc(F)cc4)C(=O)C3=O)CC2)cc1,i,i,nt,nt,nt,i
COc1cc2[nH]c(=O)n(CCC(=O)NCc3cccnc3)c(=O)c2cc1OC,i,28.2µM,i,i,i,i
CN1C(=S)SC(N(O)C(=O)Nc2ccccc2)C1(C)C (stereo not drawn),i,i,i,i,i,i
CN(C(=O)C1=CC(c2ccc3c(c2)OCO3)=NS(=O)(=O)N1C)c1ccccc1,i,i,nt,nt,nt,i
O=C(Cn1cc(C(=O)c2cccs2)c2ccccc21)NC1CCCCC1,i,i,i,?,i,i
COc1ccc(C)cc1NC(=O)c1cc(S(=O)(=O)NC2CCCCCC2)ccc1F,i,i,nt,nt,nt,i
C=CCn1c(=O)c2ccc(C(=O)NCc3ccccc3)cc2n(Cc2ccc(Cl)cc2)c1=O,i,i,i,i[10 µM],i,i
COc1nc(C)ccc1-c1noc(-c2cccs2)n1,i,nt,i,1.8µM,?,i
COc1ccc(OC)c(NC(=O)CSC2=Nc3ccccc3C3=NC(CCC(=O)NCc4ccccc4)C(=O)N23)c1 (stereo not drawn),i,i,nt,nt,nt,i
Cc1cc(C)nc(-n2nc(C)cc2NC(=O)C(C)C)n1,i,i,i,5.01µM,i,i
CCN(CC)c1ccc(/C=N/NC(=O)c2c[nH]c3ccccc23)cc1,i,31.6µM,i,i,i,i
CCc1nc(NCC2CCCO2)c(C#N)c2c1COC(C)(C)C2 (stereo not drawn),i,i,i,?,i,i
CC(O)(COc1ccccc1)c1ccc2c(c1)CN(Cc1cccc3ncccc13)CCO2 (stereo not drawn),nt,nt,nt,nt,nt,i
CN(CCO)C(=O)c1cn(C2CCN(Cc3c(F)cccc3Cl)CC2)nn1,nt,nt,nt,nt,nt,i
COc1cc(/C=N/Nc2ccc(C(=O)O)cc2)ccc1O,i,i,?,2.82µM,2.24µM,i
COc1cc2c(cc1OC)n(CC(=O)Nc1ccc(C)cc1C)c(=O)n1nc(-c3ccccc3)nc21,i,i,nt,nt,nt,i
O=C(c1ccccc1)n1c(=S)nc2ccccn21,i,i,i,?,?,i
NC(=O)C1CCN(c2nc(C3CC3)nc3c2nnn3Cc2ccccc2Cl)CC1,i,i,i,i,i,11µM
SMILES,Epigenetic reg,ClpP mod,Sfp inh,RORg inh,Gal4-VP16 FLuc,PINK1 modulator
CCCCC(CC)CNC(=O)c1ccc2c(=O)n(Cc3ccc(OC)cc3)c(=O)[nH]c2c1 (stereo not drawn),i,i,nt,nt,nt,i
O=C(Nc1cccc2c1CCCC2)c1cc([N+](=O)[O-])cc([N+](=O)[O-])c1,i,28µM,i,i,i,?
Cc1ccc(-c2nc(C)c(CCNC(=O)C(=O)Nc3cc(C)ccc3C)s2)cc1,i,i,nt,nt,nt,i
Cc1ccc(-n2nc3c(N4CCC(C(=O)NC5CCCCC5)CC4)nnc(C)c3c2C)cc1,i,i,nt,nt,nt,i
CCCCc1nc2ccccc2n2c(-c3ccc(OC)cc3)c3c(=O)n(C)c(=O)n(C)c3c12,i,?,nt,nt,nt,i
COc1ccc(NC(=O)c2cnn(-c3ccc(C)cc3)c2-n2cccc2)cc1Cl,i,i,nt,nt,nt,i
